Structures can show the parent of a compound that is named as a salt.
Experiments:
[1] = tested on: S. cerevisiae SK1 pCDA2-eGFP (USY613), sporulating; experiment: CDA2-GFP sporulation assay sensitivity score (z-score vs DMSO controls); higher = stronger inhibition of sporulation, active = hit call of the paper;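 also: active if sensitivity score above 5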
[2] = tested on: S. cerevisiae AD1-9 (efflux-pump deficient), vegetative growth in YPD; experiment: growth sensitivity score (doubling time z-score vs DMSO controls); higher = slower growth, strongly negative scores also mark growth inhibition (complete suppression), active = hit call of the paper
Procedure, shortened: (§1)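 Saccharomyces cerevisiae strains BY4741 and AD1-9 were seeded in rich medium in microtiter plates at an OD600 of 0.065. Compounds were added at a 1:100 dilution of DMSO stock. Optical density was read every 15 min for 24 hours on a Tecan GENios reader. Average doubling time was the time taken to reach a set generation point divided by generation number, and the growth sensitivity score was (compound mean − DMSO-control mean)/DMSO-control SD, using eight DMSO controls per experiment.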

[3] = tested on: S. cerevisiae BY4741 (wild-type), vegetative growth in YPD; experiment: as above
Procedure, shortened: as §1

| SMILES | CDA2-GFP sporulation assay sensitivity score [1] | growth sensitivity score [2] | growth sensitivity score [3] |
| --- | --- | --- | --- |
| CCN(CC)CC1CCCCN1CC(=O)N1c2ccccc2C(=O)Nc2cccnc21 (stereo not drawn) [Otenzepad] (stock concentration (mM, diluted 1:100): 10) | 0.65 (inactive) | -1.89 (inactive) | -2.57 |
| CC(=O)O[C@@]12CO[C@@H]1C[C@H](O)[C@@]1(C)C(=O)[C@H](O)C3=C(C)[C@@H](OC(=O)[C@H](O)[C@@H](NC(=O)OC(C)(C)C)c4ccccc4)C[C@@](O)([C@@H](OC(=O)c4ccccc4)[C@H]21)C3(C)C [Docetaxel] (stock concentration (mM, diluted 1:100): 10) | -0.23 (inactive) | -0.53 (inactive) | 1.16 (inactive) |
| Cc1ccc(O)c([C@H](CCN(C(C)C)C(C)C)c2ccccc2)c1 [Tolterodine tartrate] (stock concentration (mM, diluted 1:100): 6.9) | 1.84 (inactive) | 2.36 (active) | 0.36 (inactive) |
| O=C1CCc2ccc(OCCCCN3CCN(c4cccc(Cl)c4Cl)CC3)cc2N1 [Aripiprazole] (stock concentration (mM, diluted 1:100): 10) | -0.09 (inactive) | 18.5 (active) | 117 (active) |
| CCC(=O)O[C@]1(C(=O)SCF)[C@H](C)C[C@H]2[C@@H]3C[C@H](F)C4=CC(=O)C=C[C@]4(C)[C@@]3(F)[C@@H](O)C[C@@]21C [Fluticasone propionate] (stock concentration (mM, diluted 1:100): 10) | -2.57 (inactive) | -1.65 (inactive) | -0.58 (inactive) |
| COc1cc(N)c(Cl)cc1C(=O)NC1CCN(CCCOc2ccc(F)cc2)CC1OC (stereo not drawn) [Cisapride] (stock concentration (mM, diluted 1:100): 10.5) | 0.78 (inactive) | 8.05 (active) | 1.35 (inactive) |
| Cn1nnc2c(C(N)=O)ncn2c1=O [Temozolomide] (stock concentration (mM, diluted 1:100): 10) | -0.1 (inactive) | -0.09 (inactive) | 1.92 (inactive) |
| COc1cc2nc(N3CCN(C(=O)c4ccco4)CC3)nc(N)c2cc1OC [Prazosin] (stock concentration (mM, diluted 1:100): 10) | 1.07 (inactive) | 2.31 (active) | -0.58 (inactive) |
| CC(=O)Nc1ccc(CC(=O)O)cc1 [Actarit] (stock concentration (mM, diluted 1:100): 10) | 0.84 (inactive) | 0.98 (inactive) | -2 (inactive) |
| Clc1cccc(Cl)c1NC1=NCCN1 [Clonidine] (stock concentration (mM, diluted 1:100): 10) | -1.29 (inactive) | -1.44 (inactive) | -1.97 (inactive) |
| C[C@]12CC[C@@H]3c4ccc(O)cc4CC[C@H]3[C@@H]1CC[C@@H]2O [Beta-Estradiol] (stock concentration (mM, diluted 1:100): 10) | 0.49 (inactive) | 10.3 (active) | 3.35 (active) |
| CCCN[C@H]1CCc2nc(N)sc2C1 [Pramipexole] (stock concentration (mM, diluted 1:100): 10) | -1.03 (inactive) | 51 (active) | -0.06 (inactive) |
| Nc1ccn([C@@H]2CS[C@H](CO)O2)c(=O)n1 [Lamivudine] (stock concentration (mM, diluted 1:100): 9.9) | 1.14 (inactive) | -1.68 (inactive) | -0.39 (inactive) |
| CN1[C@@H](CC(=O)c2ccccc2)CCC[C@H]1C[C@H](O)c1ccccc1 [Lobeline hydrochloride] (stock concentration (mM, diluted 1:100): 10) | 2.99 (inactive) | -1.96 (inactive) | 0.72 (inactive) |
| N#Cc1ccc(C(c2ccc(C#N)cc2)n2cncn2)cc1 [Letrozol] (stock concentration (mM, diluted 1:100): 10) | 1.08 (inactive) | 20.4 (active) | -0.45 (inactive) |
| CC1CNc2c(cccc2S(=O)(=O)N[C@@H](CCCNC(=N)N)C(=O)N2CC[C@@H](C)C[C@@H]2C(=O)O)C1 (stereo partly drawn) [Argatroban] (stock concentration (mM, diluted 1:100): 10.1) | -1.04 (inactive) | -2.07 | -0.6 (inactive) |

Reference: the supplement of paper PMC3414501
